From PubChem BioAssay AID1490 (National Center for Advancing Translational Sciences (NCATS), 2009)
The campaign covered roughly 310,000 compounds. About 11,000 (3.5%) were called active. Roughly 4% stayed inconclusive and do not appear here. The call rests on the fitted dose curve; in most records, active means well fitted inhibition curve with a large enough effect; inconclusive means small, poorly fitted or top-dose-only effect, or another doubt; inactive means no such curve, though single readings can be large or run the other way. Only a selection was taken, and actives are over-represented in it overall.

target: 4'-phosphopantetheinyl transferase ffp (Bacillus subtilis) (UniProt Q9F4F7); assay: qHTS Assay for Inhibitors of Bacillus subtilis Sfp phosphopantetheinyl transferase (PPTase); conditions: Biochemical Sfp PPTase activity;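 further: the enzyme is Sfp with the accession as filed and its product quenches rhodamine fluorescence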;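 on Largest response in the series, negative = inhibition: 0% = enzyme reaction without inhibitor and -100% = no enzyme wells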
Method in brief: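 Reaction rates are the 30-min fluorescence difference (ex 525, em 598 nm) in wells containing 15 nM Sfp, 5 uM rhodamine-CoA and 12.5 uM BHQ-2-YbbR at pH 7.6 with 10 mM MgCl2.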
Potency means the concentration at half of the fitted maximal effect.

Potency, active:
C[C@@H](NC(=O)OC(C)(C)C)c1nnc(S(=O)(=O)Cc2ccccc2)o1 22.4 µM
Cc1nnc(NC(=O)/C=C/c2ccco2)s1 11.2 µM
Brc1ccc(-c2csc(N/N=C/c3ccc4c(c3)OCO4)n2)cc1 2.82 µM
Cc1nnc(N/N=C/C2CC=CCC2)[nH]c1=O (configuration not stated) 79.4 µM
CCOC(=O)c1cc2n(c1N)-c1ccccc1C2=O 8.91 µM
N#Cc1c(N2CCCCC2)nc(N)c2c(N)nc(SCC(=O)O)cc12 8.91 µM
NS(=O)(=O)c1ccc(NC(=S)Nc2ccc(Br)c(Cl)c2)cc1 56.2 µM
Cc1ccccc1CN1C[C@@H]2C[C@@H](c3cn(C)nc3-c3ccccc3)N3CCC[C@@]23C1=O 3.16 µM
Cc1ccc(-c2ccc(/C=N/NC(=O)CN3CCOCC3)o2)cc1[N+](=O)[O-] 50.1 µM
O=C(NCc1ccco1)c1cccn2c(=O)c3c4c(sc3nc12)CCCC4 44.7 µM

Largest response in the series, negative = inhibition, inactive:
Cc1ccc(CSCCNC(=O)CN(c2ccc(F)cc2)S(C)(=O)=O)cc1 7.19%
Cc1ccc(C(=O)Nc2sc(Cc3ccc4c(c3)OCO4)c(C)c2C(N)=O)cc1 -3.41%
COc1ccccc1N1CCN(S(=O)(=O)c2ccc3c(c2)NC(=O)CS3)CC1 7.23%
CCOC(=O)C(C)n1cnc2c(nnn2-c2cccc(OC)c2)c1=O (configuration not stated) 30.5%
N#Cc1ccsc1NC(=O)CN1CCN(S(=O)(=O)c2cc(Cl)ccc2Cl)CC1 -21.5%
Cc1cc(NC(=O)c2ccco2)c(=O)n(Cc2c(F)cccc2Cl)c1 -1.88%
O=C(Cn1nc([N+](=O)[O-])nc1Br)NC1CCCCC1 16.4%
CC(C)(C)c1cc(C(=O)NCc2cccnc2)ccn1 -7%
Cc1ccc(OCCOc2cccc(/C=N/NC(N)=O)c2)cc1 9.7%
Cc1cccc(NC(=S)NC(=O)c2ccc(Br)o2)c1 -10.9%
CCOc1ccc(N(CC(=O)Nc2ccccc2F)S(=O)(=O)c2c(C)[nH]c(=O)[nH]c2=O)cc1 9.89%
O=C(CN(Cc1ccc(Br)cc1)S(=O)(=O)c1ccccc1)NCc1ccncc1 -4.2%
O=S(=O)(NC1CCCC1)c1ccc(-n2cnnn2)cc1 25.6%
O=c1cc(-c2ccc(O)c(O)c2)oc2cccc(O)c12 -4.56%
C=CCn1c(CCc2ccc(OC(C)C)cc2)n[nH]c1=S 14.2%
Cc1cccc(C)c1NC(=O)NC1=CCCN1C 20.1%
C=CCOc1cccc(CNCc2cccnc2)c1 -13.5%
O=C(CCn1nnnc1CN1CCOCC1)N1CCC(c2ccccc2Cl)C1 (configuration not stated) 10.9%
CN(C)S(=O)(=O)N1CCC(Oc2cccc(C(=O)NCCCC3CCCC3)c2)CC1 -2.01%
C=C1CCN(C(CC(C)C)C(=O)NCc2cc(OC)c(OC)c(OC)c2)S(=O)(=O)c2ccccc21 (configuration not stated) -15.6%
Oc1oc(-c2ccccc2Br)nc1/C=N/c1ccccn1 -0.12%
COc1ccc(CCNC(=O)c2cnc(Cl)c(Cl)c2)cc1 9%
COc1ccc(OC)c(Nc2nc(-c3ccc(O)c(O)c3)cs2)c1 -45.7%
CCCN(CCc1ccccc1)C1CCc2c(O)cccc2C1 (configuration not stated) 21.2%
C=CCc1cccc(/C=N/NC(=O)COc2ccc(-n3cnnn3)cc2)c1O 15.1%
COc1ccc(N2CCN(Cc3cc(=O)oc4ccc5ccccc5c34)CC2)cc1 4.08%
COc1ccc(C)cc1NC(=S)N1CCOCC1 3.26%
O=C(NCC(=O)N1CCC2(CC1)NCCc1[nH]cnc12)c1ccc(Br)cc1 9.84%
CCOC(=O)C1(Cc2cccc(OC)c2)CCN(C(C)COC)CC1 (configuration not stated) 2.4%
O=C(NCCCN1CCOCC1)c1cc2c(s1)CCC2 23.9%
O=C(CN1CCCCCC1)Nc1ccc(Br)cc1[N+](=O)[O-] -3.46%
CC(C)c1cc(C(=O)N/N=C/c2ccoc2)c(O)c(C(C)C)c1 13.5%
O=C(COCc1cc(-c2ccc3c(c2)OCO3)on1)N1CCN(c2cccc(Cl)c2)CC1 -5.35%
O=C(NCc1ccco1)/C(=C/c1ccco1)NC(=O)c1ccccc1 -7.6%
Cc1ccc(NC2CCCN(C(=O)CCc3cn[nH]c3)C2)cc1C (configuration not stated) 7.06%
NS(=O)(=O)c1ccc(NC(=S)NC(=O)c2cccc(Br)c2)cc1 -13.6%
O=C(NCc1ccc(F)cc1)C1CCN(C(=O)Nc2ccc(F)cc2)CC1 9.57%
